PubChem BioAssay AID1672 (Johns Hopkins Ion Channel Center, 2009)
In all, about 310,000 compounds went through this assay and about 2,600 (0.84%) were called active. The sample holds actives, similar compounds and a random draw of the others, so the mix is not that of the screen.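 Rule for the calls: active = fluorescence ratio B-score at or below minus 3 SD of library scores, with starting-brightness B-score within 2 SD (cut at about -4.2 in these data); inactive = the rest.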

What follows are compounds tested against Inward rectifier potassium channel 2 (Mus musculus) (UniProt P35561) (assay: inhibitors of mouse Kir2.1 inward-rectifier potassium channel (AID 1672;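 note: channel flux triggered by added potassium and thallium sulfate stimulus; B-score of peak minus minimum fluorescence over baseline after thallium stimulus; more negative B-score means stronger Kir2.1 block with less thallium influx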)). Conditions: HEK293-Kir2.1, FluxOR thallium flux fluorescence; at 10 µM; stronger effect = lower value.
Chain of Inward rectifier potassium channel 2 (Mus musculus) (P35561 whole entry, looked up): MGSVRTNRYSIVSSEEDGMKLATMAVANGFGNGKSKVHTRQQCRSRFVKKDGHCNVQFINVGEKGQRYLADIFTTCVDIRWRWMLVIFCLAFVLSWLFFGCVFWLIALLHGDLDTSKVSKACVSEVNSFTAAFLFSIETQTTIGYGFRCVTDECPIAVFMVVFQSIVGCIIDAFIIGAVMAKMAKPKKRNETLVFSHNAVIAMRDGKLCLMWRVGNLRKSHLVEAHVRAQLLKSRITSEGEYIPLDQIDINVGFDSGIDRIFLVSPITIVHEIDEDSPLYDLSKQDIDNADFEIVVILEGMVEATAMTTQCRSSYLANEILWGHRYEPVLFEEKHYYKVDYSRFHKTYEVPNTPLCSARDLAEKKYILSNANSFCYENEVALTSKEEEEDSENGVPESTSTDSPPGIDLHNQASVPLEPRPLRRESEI
In the case of `CNCC(O)c1cc(F)c(OCc2ccccc2)c(OCc2ccccc2)c1F` (stereo not given), the B-score is reported as -10.4 (active). With `COC(=O)C1=C(c2cc3ccccc3s2)C[C@@H]2CC[C@H]1N2C(=O)NCCO` the B-score was -0.7 (inactive). `CN(C)CCN(CC1CCCN(Cc2ccccc2F)C1)C(=O)Cc1ccc(F)c(F)c1` (stereo not given) was tested, and the B-score was -0.57 (inactive). In the case of `COc1ccc2c(c1O)-c1cccc3c1[C@@H](C2)N(C)CC3`, the B-score is reported as -0.89 (inactive). With `COC(=O)C1=C(c2ccccc2)C[C@@H]2CC[C@H]1N2C(=O)N1CCCCC1` the B-score was -0.79 (inactive). In the case of `c1ccc(C2NCc3ccccc3-n3cccc32)cc1` (stereo not given), the B-score is reported as -6.08 (active). `COC(=O)C1=C(c2cc3ccccc3s2)C[C@@H]2CC[C@H]1N2C(=O)NCc1cccc2ccccc12` was tested, and the B-score was 2.94 (inactive). For `NCCc1c[nH]c2ccc(O)cc12`, the B-score was -0.71 (inactive). `Fc1ccc(N2CCN(Cc3ccc4c(c3)OCO4)CC2)cc1` was tested, and the B-score was -6.26 (active). With `COc1ccc(N2C(=O)/C(=C/c3ccco3)C(=O)NC2=S)cc1` the B-score was -1 (inactive). For `CCOc1cccc(=NC2CCCCC2)c2c(C)[nH]c(C)c12`, the B-score was -6.51 (active). For `CCOc1ccc(-c2cc(C)[n+](CCN(CC)CC)c(-c3ccc(OCC)cc3)c2)cc1`, the B-score was -4.58 (active). With `CC[C@H]1CC2CN3CCc4c([nH]c5ccccc45)C(C(=O)OC)(C2)C13` (stereo not given in full) the B-score was -2.28 (inactive). `CCN1CCN(c2nc3c(c(=O)[nH]2)CCC3)CC1` was tested, and the B-score was 1.68 (inactive). For `Cc1cc2ccccn2c1C(C[N+](=O)[O-])c1c(F)cccc1Cl` (stereo not given), the B-score was -0.86 (inactive). In the case of `Cc1ccc(S(=O)(=O)N(C)c2ccc(C(=O)NCC3(N(C)C)CCCCC3)cc2)cc1`, the B-score is reported as 0.21 (inactive). With `C/C(=N/O)c1ccc2ccc3ccccc3c2c1` the B-score was -0.33 (inactive). For `Cc1nn(-c2ccccc2)c(C)c1NC(=O)COC(=O)Cc1ccccc1`, the B-score was -0.02 (inactive). In the case of `CCCCCCCCCCCCn1ccc(=N)cc1`, the B-score is reported as -13 (active). For `O=c1c2ccccc2nc(/C=C/c2ccco2)n1-c1ccccc1O`, the B-score was -0.02 (inactive). In the case of `Cc1nc2ccccn2c1P(=S)(N1CCCCC1)N1CCCCC1`, the B-score is reported as -5.35 (active). `CCCCn1c(=O)c(C(=O)Nc2ccccc2Cl)c(O)c2ccccc21` was tested, and the B-score was -1.32 (inactive). `O=C1N=c2ccccc2=C/C1=C\c1c(O)[nH]c(=S)[nH]c1=O` was tested, and the B-score was 0.39 (inactive). `CC(c1ccccc1)(c1ccccc1)c1ccncc1` was tested, and the B-score was -4.28 (active). In the case of `COC(=O)N(c1ccc(OC)cc1)P1(=S)OCCC(C)O1` (stereo not given), the B-score is reported as -0.02 (inactive). In the case of `Clc1ccc2nc3c(c(-c4ccccc4)c2c1)CNCC3`, the B-score is reported as -7.18 (active). In the case of `CCN(CC)C(=O)c1ccc(NC(=O)c2sccc2-c2ccccc2)cc1`, the B-score is reported as 0.02 (inactive). `CCN1C(=O)C(=Cc2c(C)n(CC(=O)NCC3CCCO3)c3ccccc23)C(=O)N(CC)C1=S` (stereo not given) was tested, and the B-score was 1.19 (inactive). In the case of `COC(=O)C1=C(c2ccccc2)C[C@@H]2CC[C@H]1N2C(=O)NCc1ccco1`, the B-score is reported as -0.88 (inactive). With `COc1ccc(Br)cc1CNCCc1cccc(Cl)c1` the B-score was -10.4 (active). With `CN(c1ccccc1)c1ccc([N+](=O)[O-])c2nonc12` the B-score was -1.89 (inactive). `COc1ccc2c(c1)[C@]13CCCCC1C(C2)N(C)CC3` (stereo not given in full) was tested, and the B-score was -0.18 (inactive). In the case of `COc1ccccc1C1=NCc2nnc(CSC)n2-c2ccc(Cl)cc21`, the B-score is reported as 0.29 (inactive). For `COc1ccc(C(=O)CC2C(=O)N(C)C(=O)N(C)C2=O)cc1`, the B-score was 0.17 (inactive). In the case of `Cc1ccc(C2CN(C)CC2C(=O)c2ccc(F)cc2)cc1` (stereo not given), the B-score is reported as -2.69 (inactive). With `COc1ccc(CNCCc2ccc3c(c2)OCO3)c(OC)c1OC` the B-score was 0.87 (inactive). With `O=C(Cc1ccccc1[N+](=O)[O-])N1CCN(Cc2ccc3c(c2)OCO3)CC1` the B-score was 0.65 (inactive). In the case of `COc1ccc(C2NCc3ccc4c(c3-n3cccc32)OCO4)cc1OC` (stereo not given), the B-score is reported as -0.31 (inactive). For `O=C(C1CC(=O)N(C2CCCC2)C1)N1CCC2(CC1)OCCO2` (stereo not given), the B-score was 0.05 (inactive). In the case of `CCOC(=O)C1(CCc2ccccc2)CCN(Cc2ccco2)CC1`, the B-score is reported as -2.11 (inactive). `CCC(C)n1c(O)c(/C=N/Nc2nc3c(c(=O)n(C)c(=O)n3C)n2C)c(=O)[nH]c1=S` (stereo not given) was tested, and the B-score was 1.97 (inactive). `COC(=O)C1=C(c2cc3ccccc3o2)C[C@@H]2CC[C@H]1N2C(=O)NC1CCCCC1` was tested, and the B-score was -0.65 (inactive). With `COC(=O)C1=C(c2cc3ccccc3s2)C[C@@H]2CC[C@H]1N2C(=O)NC(C)C` the B-score was -1.96 (inactive). For `COc1ccc(CNCCc2c[nH]c3ccccc23)cc1OC`, the B-score was 0.17 (inactive). In the case of `O=C(Cc1ccccc1)N1CCN(C2CCCCCC2)CC1`, the B-score is reported as -1.16 (inactive). For `C=CC12CN(C)[C@@H]3C4CO[C@H](C[C@H]41)[C@]1(C(=O)Nc4ccccc41)[C@@H]32` (stereo not given in full), the B-score was -0.31 (inactive). With `CCCCCn1c(=O)c(C(=O)NCc2ccccc2)c(O)c2ccccc21` the B-score was 1.46 (inactive). With `COc1cccc(N2C(=O)NC(=O)/C(=C\c3cn(C)c4ccccc34)C2=O)c1` the B-score was 0.09 (inactive). For `c1ccc(CCN2CCC3(CC2)OCCO3)cc1`, the B-score was 1.88 (inactive). In the case of `Oc1cc2c(cc1CN1CCN(c3ccccc3)CC1)OCO2`, the B-score is reported as -0.91 (inactive).
